For orientation: inhibition means the drop in the measured response relative to a control, in per cent.

This test concerns the target Glucose transporter (Leishmania mexicana) (UniProt O61059). The test is described as follows: ST_JUDE_LEISH: Cytotoxicity at 2uM final concentration against transgenic Leishmania Mexicana promastigotes LmGT2 that are glucose transport deficient and complemented with the L. Mexicana glucose transporter 2. Activity is measured by DNA content using SYBR green in vitro. Type of test: functional.
`N#Cc1ccc(N2CCN(Cc3cccc(-c4cccc(-c5nc6cc(C(F)(F)F)ccc6[nH]5)c4)c3)CC2)nc1`: the inhibition was -2.37%.

As for `COc1ccc2nccc([C@@H](O)CN3CCC(NCc4nc5c(cc4F)SCC(=O)N5)C(F)C3)c2c1` (stereo not given in full), the inhibition is 4.51%.

Consider `CCN(CCCN1CCCCC1)c1cc(C)nc(Nc2ccc(C)cc2C)n1`, for which the inhibition was found to be 2.76%.

For `c1ccc2c(c1)ncc1c3ccccc3[nH]c21`, the inhibition was found to be 4.67%.

Take `Cc1ccc(NC(=O)Nc2ccccc2)cc1-c1ccc(C(=O)Nc2ccncc2)cc1`: the inhibition was 9%.

`O=C(Nc1cccc(CN2CCCN(CCc3ccccc3)CC2)c1)c1ccc(Cl)c(Cl)c1`: the inhibition was -3.05%.

As to `CCn1c(C2CCN(CCC3CCN(C(=O)/C=C/c4ccc(Cl)c(Cl)c4)CC3)CC2)nc2ccccc21`, the inhibition was determined as 0.66%.

Regarding `Cc1[nH]c(C)c(-c2ccc(CCc3ccc(F)cc3F)cc2)c(=O)c1Br`, the inhibition was -2.17%.

Take `COCC(C)n1c(SCC(=O)Nc2cc(C(F)(F)F)ccc2Cl)nc2ccccc2c1=O` (stereo not given): the inhibition turned out to be 2.72%.

Take `COCCN1CCC(NCC(C)(C)c2nc(-c3ccc(Cl)c(O)c3)c(-c3ccncc3)[nH]2)CC1`: the inhibition stood at 6.49%.

`COc1cc(Cc2cnc(N)nc2N)cc(OCCCOc2ccccc2)c1OC`: the inhibition is 4.99%.

For the compound `COc1ccc(Cn2c(SCc3ccc(C)cc3)nc3cc(OC)c(OC)cc3c2=N)cc1Cl`, the inhibition is -2.37%.

With `CC(Oc1cccc(Cl)c1)C(=O)N1CCc2ccccc21` (stereo not given), the inhibition is -1.29%.

On to `Cc1ccc(NC(=O)c2cc([N+](=O)[O-])ccc2NCc2cccnc2)cc1Cl`, for which the inhibition was determined as 2.63%.

Take `CC(C(=O)NC1CCN(c2ccnc(Nc3ccc(F)cc3)n2)C1)c1ccc(Cl)cc1` (stereo not given): the inhibition was determined as 2.7%.

`O=[N+]([O-])c1ccc(C=NNc2nc3ccccc3[nH]2)cc1`: the inhibition was -0.44%.

Turning to `O=C(NC1CCCC1)c1ccc(N2CCC(NCc3cccc(C(F)(F)F)c3)CC2)cc1`, the inhibition was found to be 0.59%.

On to `FC(F)(F)c1ccc2[nH]ccc(=NN=Cc3ccccc3)c2c1`, for which the inhibition was determined as 0.98%.

For the compound `NC1CCCN(Cc2cccc(-c3ccc(-c4nc5ccccc5[nH]4)s3)c2)C1` (stereo not given), the inhibition turned out to be 1.78%.

Regarding `Cc1ccc2c(=O)n(C)c(=O)n(C)c2n1`, the inhibition came to 1.62%.

For the compound `COc1cccc2c(C)cc(NCc3ccc(Cl)cc3)nc12`, the inhibition is 3.54%.

Turning to `O=C(Nc1ccc(Cl)c(C(F)(F)F)c1)N[C@H]1CCN(CCCCCNC(=O)C2CC2c2ccc(Cl)c(Cl)c2)C1` (stereo not given in full), the inhibition was -0.67%.

As for `Cc1cccc2nc(-c3ccc(-c4ccc(NC(=O)C(C)CN5CCN(C)CC5)cc4)s3)[nH]c12` (stereo not given), the inhibition was 2.29%.

For `NC1CCN(CCNCc2cccc(-c3ccc(-c4nc5cc(F)ccc5[nH]4)cc3)c2)C1` (stereo not given), the inhibition was 6.13%.

As to `Cc1nc(C(=O)N2CCCC[C@H]2CNC(=O)c2ccc(-c3ccc(N4CCCC4=O)cc3C)cc2)c(-c2ccc(F)cc2)s1`, the inhibition is 4.58%.

In the case of `COc1ccc(C(F)(F)F)cc1N1CCN(CCCCNC(=O)c2ccc(NC(=O)c3ccc(Cl)cc3)cc2)CC1`, the inhibition is -0.38%.

For the compound `CNCCNCc1cccc(-c2ccc(-c3nc4ccccc4[nH]3)cc2)c1`, the inhibition is -0.51%.

For the compound `Cc1ccc(Nc2nc3cc(N(C)c4ccnc(Nc5cccc(CS(C)(=O)=O)c5)n4)ccc3o2)cc1`, the inhibition amounted to 4.65%.

For the compound `O=C(Nc1cccc(-c2cccc(-c3nc4cc(C(F)(F)F)ccc4[nH]3)c2)c1)c1cccnc1`, the inhibition was -1.51%.

Turning to `CCc1ccc(N2C(N)=NC(N)=NC2(C)C)cc1`, the inhibition came to 2.09%.

Take `COc1cccc(-c2cnc(-c3ccncc3)nc2C2CCN(Cc3ccc(NC(C)=O)cc3)CC2)c1`: the inhibition is 1.53%.

As for `CCCCOC(=O)NCCCC[C@H](NC(=O)OC(C)(C)C)C(=O)N[C@H](C(=O)OC(c1ccccc1)c1ccccc1)[C@H]1O[C@@H](n2ccc(=O)[nH]c2=O)[C@@H]2OC(C)(C)O[C@@H]21`, the inhibition is 0.44%.

Regarding `N=C(N)c1ccc(C(=O)Nc2cccc(C(=N)N)c2)cc1`, the inhibition was -0.81%.

With `COc1ccc(-c2ccc3c(-c4cccc(S(C)(=O)=O)c4)cnc(N)c3c2)cc1`, the inhibition is 0.45%.

As for `CC(=O)Nc1ccc(CN(Cc2cccc(OC(C)(C)C)c2)Cc2ccc3c(c2)OCCO3)cc1`, the inhibition stood at 6.39%.

As to `COc1ccc(C(=O)Cn2nc(-c3ccc(Cl)cc3)ccc2=O)c(OC)c1`, the inhibition was 0.37%.

As for `Cc1ccc(C(=O)Nc2cccc([N+](=O)[O-])c2)cc1S(=O)(=O)N1CC(C)CC(C)C1` (stereo not given), the inhibition came out at 0.08%.

Turning to `Cc1cc2cc(NC(=O)Nc3ccnc4ccccc34)ccc2n1C`, the inhibition was found to be 0.82%.

For the compound `O=S(=O)(c1ccc(OC(F)(F)F)cc1)C1CC2CCC(C1)N2S(=O)(=O)c1ccc(Cl)c(C(F)(F)F)c1` (stereo not given), the inhibition was 10.4%.

As for `COc1ccc(CN2CCC(NCc3cccc([N+](=O)[O-])c3)CC2)cc1`, the inhibition was 6.36%.
